{"source": "PubChem BioAssay AID624264", "about": "(National Center for Advancing Translational Sciences (NCATS), 2012)", "note": "The list shows a part of the results. Records with an inconclusive call do not appear. Activity calls are given as the source filed them. The call rests on the fitted dose curve; in most records, active means well fitted curve in the direction sought with a large enough effect; inconclusive means small, poorly fitted or top-dose-only effect, or another doubt; inactive means no such curve, though single readings can be large or run the other way."}
{"assay": "qHTS for Inhibitors of Glutaminase (GLS): Hit Confirmation using Cytotoxicity", "conditions": "HEK-293 viability, CellTiter-Glo luminescence, 24 h; series mostly up to 46.1 µM", "description": "Glutaminase (GLS) catalyzes the hydrolysis of glutamine into glutamate and ammonia. It plays a critical role in glutaminolysis, which is an important energy source for proliferating cells. It was shown that c-Myc, an oncogenic transcription factor known to regulate microRNAs and to stimulate cell proliferation, increases glutamine metabolism by stimulating the expression of GLS via direct suppression of miR23a and miR23b. […] GLS is also thought to play a pathogenic role on HAD using a human HIV-1 infected macrophage system. […] GLS inhibition limits glutamate release and provides neuroprotection against HIV-1 infected macrophages. […] The overall goal of this project is to identify small molecule inhibitors of GLS through quantitative high throughput screening (qHTS) of the MLSMR. A validated potent and selective inhibitor can be used as a tool molecule to further study the pharmacology of its target as well as explore its potential therapeutic application in cancer and inflammatory neurological disorders, such as HIV1-associated dementia (HAD) and multiple sclerosis. This is a hit confirmation assay using a cytotoxic read-out to exclude cytotoxic compounds. Toxic compounds will be labeled as active and excluded in future experiment. NIH Chemical Genomics Center [NCGC] NIH Molecular Libraries Probe Centers Network [MLPCN] MLPCN Grant: DA032470 Assay Submitter (PI): Barbara S. Slusher, Johns Hopkins University\nHEK-293 cells are grown in a flask up to 80% confluence. Cells will be trypsinized, washed, and resuspended in MEM Eagle + 10% FBS + 1% pen-strep media at the concentration of 120 cells/microl. Five microl/well of cell solution will be dispensed into a 1536-well assay plates (Greiner, solid white medium-binding plates) with Auror Discovery BioRAPTR Flying Reagent Dispenser (FRD; Beckton-Dickenson). Cells will be pre-incubated at 37 °C, 5% CO2 for 4hrs. Compound and control solutions (23nl) will then be transferred to the assay plate using the Kalypsys 1536 pin-tool. […] Luminescence signal will be read with PerkinElmer ViewLux plate reader after 30 min room temperature incubation."}
{"smiles": "COc1cc(OC)c(S(=O)(=O)Nc2ccccc2C(=O)O)cc1S(=O)(=O)Nc1ccccc1C(=O)O", "outcome": "inactive"}
{"smiles": "O=C(O)c1cccc(S(=O)(=O)Nc2ccc(O)cc2Sc2nc3ccccc3s2)c1", "outcome": "inactive"}
{"smiles": "CCN1C(=O)c2cccc3c(S(=O)(=O)Nc4ccccc4O)ccc1c23", "outcome": "inactive"}
